Measurements as given in PubChem BioAssay AID720485 (Milwaukee Institute for Drug Discovery, 2013).
This is one part of the list. Unmarked numbers belong to inactive results.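 How the source made its calls: active means percent inhibition of 50% or more; inactive means the rest.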

System: Hepatitis C virus NS3 helicase
Experiment: NS3h DNA-binding blockers re-examined – biochemical, fluorescence polarization, ChemBridge library, confirmation (AID 720485)
Settings: NS3h binding to Cy5-dT15 DNA, at 100 µM, stronger effect = higher value

Molecule `CCOc1cc(C=C2C(=O)NC(=O)NC2=O)cc(Br)c1OCCOc1ccccc1C` has an inhibition of 23.5%.
